Assay results taken from PubChem BioAssay (NCI).
The panel holds about 83,000 compounds, 20% with a hit somewhere; the sample as a whole holds those more often.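 Percent growth is the endpoint: 0 to 100 indicates growth inhibition (40 means 60% inhibition), 0 means no net growth, and negative values indicate cell death.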 The source made the active and inactive calls. How the source made its calls: active means growth percent below 10; inactive means the rest.

Assays:
Assay in all cases: NCI-60 one-dose screen, 48 h (100 = growth as untreated, 0 = no growth, -100 = all killed)
SK-MEL-2 melanoma = conditions: 10 µM unless noted
EKVX NSCLC = conditions: 10 µM unless noted
SN12C renal = conditions: 10 µM unless noted
UO-31 renal = conditions: 10 µM unless noted
TK-10 renal = conditions: 10 µM unless noted
ACHN renal = conditions: 10 µM unless noted
A498 renal = conditions: 10 µM
HL-60(TB) leukemia = conditions: 10 µM unless noted
CCRF-CEM leukemia = conditions: 10 µM unless noted
MOLT-4 leukemia = conditions: 10 µM unless noted
SR leukemia = conditions: 10 µM unless noted
RPMI-8226 leukemia = conditions: 10 µM unless noted
OVCAR-8 ovarian = conditions: 10 µM unless noted
OVCAR-5 ovarian = conditions: 10 µM unless noted
OVCAR-4 ovarian = conditions: 10 µM unless noted
SK-OV-3 ovarian = conditions: 10 µM unless noted
IGROV1 ovarian = conditions: 10 µM unless noted
OVCAR-3 ovarian = conditions: 10 µM unless noted
HS 578T breast = conditions: 10 µM unless noted
CAKI-1 renal = conditions: 10 µM unless noted

Measured: growth

Cn1cc(-c2csc(-c3cn(CCN4CCOCC4)c4ccccc34)n2)c2cccnc21
inactive: SK-MEL-2 melanoma 68.8% | EKVX NSCLC 55.1% | SN12C renal 77.4% | UO-31 renal 34.9% | TK-10 renal 87.9% | ACHN renal 63% | A498 renal 85.1% | HL-60(TB) leukemia 36.1% | CCRF-CEM leukemia 36.9% | MOLT-4 leukemia 29.9% | SR leukemia 63.6% | RPMI-8226 leukemia 29.6% | OVCAR-8 ovarian 29.5% | OVCAR-5 ovarian 95.6% | OVCAR-4 ovarian 64.2% | SK-OV-3 ovarian 105% | IGROV1 ovarian 61.8% | OVCAR-3 ovarian 70% | HS 578T breast 78%

Fc1ccc2c(c1)c(-c1nc(-c3c[nH]c4ncccc34)cs1)cn2CCN1CCOCC1
inactive: SK-MEL-2 melanoma 67.4% | EKVX NSCLC 32.8% | SN12C renal 65.8% | UO-31 renal 25.5% | TK-10 renal 64.1% | ACHN renal 48.3% | A498 renal 74.1% | HL-60(TB) leukemia 48.1% | CCRF-CEM leukemia 35.2% | MOLT-4 leukemia 35.4% | SR leukemia 39.7% | RPMI-8226 leukemia 29% | OVCAR-8 ovarian 33.5% | OVCAR-5 ovarian 89.8% | OVCAR-4 ovarian 44.7% | SK-OV-3 ovarian 87.2% | IGROV1 ovarian 21.5% | OVCAR-3 ovarian 59.5% | HS 578T breast 53.8%

CCCC[C@H](NC(=O)[C@H]1CCCCN1C)C(=O)N(C)[C@H](C[C@@H](OC(C)=O)c1nc(C(=O)N[C@@H](Cc2ccccc2)C[C@H](C)C(=O)OCC)cs1)C(C)C
inactive: SK-MEL-2 melanoma 11.8% | EKVX NSCLC 47.8% | SN12C renal 23.9% | UO-31 renal 31.9% | ACHN renal 13.5% | MOLT-4 leukemia 12.7% | RPMI-8226 leukemia 10.7% | OVCAR-8 ovarian 21% | OVCAR-5 ovarian 36.2% | OVCAR-4 ovarian 49.5% | IGROV1 ovarian 24.4% | HS 578T breast 12.1%
active: TK-10 renal -7.07% | A498 renal -11.9% | HL-60(TB) leukemia -25.7% | CCRF-CEM leukemia 8.81% | SR leukemia 4.92% | SK-OV-3 ovarian -6.08% | OVCAR-3 ovarian 3.86%

COC1OC(CO)C(O)C(O)[CH]1[Hg][O]C(C)=O (stereo not given)
inactive: SK-MEL-2 melanoma 107% | EKVX NSCLC 111% | SN12C renal 88.5% | UO-31 renal 101% | TK-10 renal 111% | ACHN renal 98.5% | CAKI-1 renal 101% | HL-60(TB) leukemia 94.6% | MOLT-4 leukemia 91.1% | SR leukemia 64.3% | RPMI-8226 leukemia 104% | OVCAR-8 ovarian 103% | OVCAR-5 ovarian 102% | OVCAR-4 ovarian 95.6% | SK-OV-3 ovarian 117% | IGROV1 ovarian 86.9% | OVCAR-3 ovarian 75.9% | HS 578T breast 89.8%

CC(=O)O[C@H](C[C@H](C(C)C)N(C)C(=O)[C@@H](NC(=O)[C@H]1CCCCN1C)C(C)C)c1nc(C(=O)N[C@@H](Cc2ccccc2)C[C@H](C)C(=O)O)c(CCOCc2ccccc2)s1
inactive: EKVX NSCLC 49% | UO-31 renal 31.8% | TK-10 renal 31.3% | ACHN renal 12.3% | CAKI-1 renal 24.4% | MOLT-4 leukemia 11% | OVCAR-8 ovarian 10.8% | OVCAR-5 ovarian 35.7% | OVCAR-4 ovarian 37% | SK-OV-3 ovarian 44.6% | IGROV1 ovarian 10.7% | HS 578T breast 11.4%
active: SK-MEL-2 melanoma 2.3% | SN12C renal 9.77% | HL-60(TB) leukemia -29.3% | SR leukemia 9.77% | RPMI-8226 leukemia -3.42% | OVCAR-3 ovarian -6.07%

COC(=O)[C@@H](C)C[C@H](Cc1ccccc1)NC(=O)c1nc([C@@H](C[C@H](C(C)C)N(C)C(=O)[C@@H](NC(=O)[C@H]2CCCCN2C)C(C)C)OC(C)=O)sc1C(C)C
active: A498 renal -9.92% | HL-60(TB) leukemia -45.5% | CCRF-CEM leukemia 7.31% | MOLT-4 leukemia 5.59% | SR leukemia 3.18% | OVCAR-8 ovarian 2.95% | OVCAR-3 ovarian -22.9% | HS 578T breast 4.24%
inactive: SK-MEL-2 melanoma 20% | EKVX NSCLC 31.2% | SN12C renal 10.8% | UO-31 renal 18.3% | TK-10 renal 45% | ACHN renal 18.4% | RPMI-8226 leukemia 20.5% | OVCAR-5 ovarian 27.1% | OVCAR-4 ovarian 41.6% | SK-OV-3 ovarian 26.8% | IGROV1 ovarian 19.8%

CC(=O)O[C@H](C[C@H](C(C)C)N(C)C(=O)[C@@H](NC(=O)[C@H]1CCCN1C)C(C)C)c1nc(C(=O)N[C@@H](Cc2ccccc2)C[C@H](C)C(=O)O)c(C)s1
inactive: SK-MEL-2 melanoma 36.5% | EKVX NSCLC 53.7% | SN12C renal 29.2% | UO-31 renal 49.3% | TK-10 renal 42.4% | ACHN renal 26.7% | MOLT-4 leukemia 18.9% | RPMI-8226 leukemia 19.8% | OVCAR-8 ovarian 17.9% | OVCAR-5 ovarian 36.1% | OVCAR-4 ovarian 48.2% | IGROV1 ovarian 30.2% | HS 578T breast 23.8%
active: A498 renal -2.65% | HL-60(TB) leukemia -19.2% | CCRF-CEM leukemia 8.48% | SR leukemia 8.27% | SK-OV-3 ovarian 6.85% | OVCAR-3 ovarian -22.9%

COC(=O)CC12CC(NC(=O)c3csc([C@@H](C[C@H](C(C)C)N(C)C(=O)[C@@H](NC(=O)[C@H]4CCCCN4C)C(C)C)OC(C)=O)n3)(C1)C2
inactive: SK-MEL-2 melanoma 51.6% | EKVX NSCLC 38.6% | SN12C renal 25.4% | UO-31 renal 55.2% | TK-10 renal 50.5% | ACHN renal 17.2% | CCRF-CEM leukemia 13.6% | MOLT-4 leukemia 16.5% | SR leukemia 20.1% | RPMI-8226 leukemia 24.4% | OVCAR-8 ovarian 30.5% | OVCAR-5 ovarian 42.9% | OVCAR-4 ovarian 56.1% | SK-OV-3 ovarian 18.4% | IGROV1 ovarian 26.3% | HS 578T breast 45%
active: A498 renal 5.32% | HL-60(TB) leukemia -29.6% | OVCAR-3 ovarian -34.3%

CC(=O)O[C@H](C[C@H](C(C)C)N(C)C(=O)[C@@H](NC(=O)[C@H]1CCCCN1C)C(C)C)c1nc(C(=O)N[C@@H](Cc2ccccc2)C[C@H](C)C(=O)O)c(C)s1
active: A498 renal -8.24% | HL-60(TB) leukemia -8.97% | SR leukemia 7.46% | SK-OV-3 ovarian 6.87%
inactive: SK-MEL-2 melanoma 61.5% | EKVX NSCLC 40.9% | SN12C renal 34.6% | UO-31 renal 58.9% | TK-10 renal 36.9% | ACHN renal 26.6% | CCRF-CEM leukemia 10.8% | MOLT-4 leukemia 20.7% | RPMI-8226 leukemia 25.1% | OVCAR-8 ovarian 20.1% | OVCAR-5 ovarian 31% | OVCAR-4 ovarian 50.6% | IGROV1 ovarian 31.1% | OVCAR-3 ovarian 12.5% | HS 578T breast 21.1%

CNC(=O)Oc1ccc2c(c1)OCO2
inactive: SK-MEL-2 melanoma 98.2% | EKVX NSCLC 97.9% | SN12C renal 99.7% | UO-31 renal 98.1% | TK-10 renal 101% | ACHN renal 99.3% | CAKI-1 renal 100% | HL-60(TB) leukemia 94.3% | MOLT-4 leukemia 94.3% | SR leukemia 91.4% | RPMI-8226 leukemia 115% | OVCAR-8 ovarian 101% | OVCAR-5 ovarian 106% | OVCAR-4 ovarian 116% | SK-OV-3 ovarian 116% | IGROV1 ovarian 104% | OVCAR-3 ovarian 119% | HS 578T breast 109%

CC(=O)OC[C@]1(C)C=C2C(=O)[C@](C)(O)C3(CC3)C(C)=C2[C@H]1OC(=O)N(C)CCN(C)C(=O)OC(C)(C)C
inactive: SN12C renal 14.2% | CCRF-CEM leukemia 19.9% | MOLT-4 leukemia 10.5% | SR leukemia 14% | RPMI-8226 leukemia 32.9% | HS 578T breast 17.5%
active: SK-MEL-2 melanoma -74.3% | EKVX NSCLC -7.18% | UO-31 renal -48.5% | TK-10 renal -8.19% | ACHN renal -8.88% | A498 renal -10.8% | HL-60(TB) leukemia -37% | OVCAR-8 ovarian -12% | OVCAR-5 ovarian 3.2% | OVCAR-4 ovarian -2.23% | SK-OV-3 ovarian 1.41% | IGROV1 ovarian 1.75% | OVCAR-3 ovarian -8.01%

O=C1CNC(c2ccccc2)c2cc(Cl)ccc2N1 (stereo not given)
inactive: SK-MEL-2 melanoma 95.5% | EKVX NSCLC 104% | SN12C renal 97.6% | UO-31 renal 80.4% | TK-10 renal 93.2% | ACHN renal 109% | A498 renal 97.5% | HL-60(TB) leukemia 97.5% | CCRF-CEM leukemia 94.2% | MOLT-4 leukemia 93.5% | SR leukemia 88.8% | RPMI-8226 leukemia 109% | OVCAR-8 ovarian 99.7% | OVCAR-5 ovarian 113% | OVCAR-4 ovarian 112% | SK-OV-3 ovarian 98.2% | IGROV1 ovarian 100% | OVCAR-3 ovarian 98%

CC1(C)C(C(=O)c2cn(CCCCF)c3ccccc23)C1(C)C
inactive: SK-MEL-2 melanoma 86.4% | EKVX NSCLC 88.7% | SN12C renal 103% | UO-31 renal 95.2% | TK-10 renal 102% | ACHN renal 115% | A498 renal 92.9% | HL-60(TB) leukemia 76% | CCRF-CEM leukemia 87.1% | MOLT-4 leukemia 77.8% | SR leukemia 77.9% | RPMI-8226 leukemia 81.5% | OVCAR-8 ovarian 82% | OVCAR-5 ovarian 103% | OVCAR-4 ovarian 107% | SK-OV-3 ovarian 102% | IGROV1 ovarian 114% | OVCAR-3 ovarian 105%

COC(=O)[C@@H](C)C[C@H](Cc1ccccc1)NC(=O)c1nc([C@@H](C[C@H](C(C)C)N(C)C(=O)[C@@H](NC(=O)[C@H]2CCCCN2C)C(C)C)OC(C)=O)sc1C
active: A498 renal -19.3% | HL-60(TB) leukemia -43.5% | CCRF-CEM leukemia 7.82% | SR leukemia 4.24% | OVCAR-3 ovarian -37.8%
inactive: SK-MEL-2 melanoma 26.5% | EKVX NSCLC 33.9% | SN12C renal 18.3% | UO-31 renal 44.5% | TK-10 renal 31.1% | ACHN renal 24.5% | MOLT-4 leukemia 11.1% | RPMI-8226 leukemia 18.2% | OVCAR-8 ovarian 15% | OVCAR-5 ovarian 41.4% | OVCAR-4 ovarian 50.6% | SK-OV-3 ovarian 29.9% | IGROV1 ovarian 22.7% | HS 578T breast 13.7%

CC(=O)O[C@H](C[C@H](C(C)C)N(C)C(=O)[C@@H](NC(=O)[C@H]1CCCCN1C)C(C)C)c1nc(C(=O)NC2CCC(C(=O)O)CC2)cs1 (stereo not given in full)
active: HL-60(TB) leukemia -22.2% | OVCAR-3 ovarian 2.22%
inactive: SK-MEL-2 melanoma 37.4% | EKVX NSCLC 57.8% | SN12C renal 13.4% | UO-31 renal 76.4% | TK-10 renal 73.8% | ACHN renal 86.8% | A498 renal 35.8% | CCRF-CEM leukemia 12.8% | MOLT-4 leukemia 30.9% | SR leukemia 22.3% | RPMI-8226 leukemia 23.8% | OVCAR-8 ovarian 59.9% | OVCAR-5 ovarian 85.7% | OVCAR-4 ovarian 72% | SK-OV-3 ovarian 50.9% | IGROV1 ovarian 52.9% | HS 578T breast 24.2%
